Screening data (PubChem)
SMN2 splice enh – increases expression of the SMN2 splice variant; HEK293 SMN2-luciferase splicing reporter, luminescence, 30-36 h; Potency, µM (highest dose often 46.1 µM), inactives show at the top dose activity change, positive = activation, most hits filed as activators; actives 2.8% (n = 210,000); further: % of control where 0% means no effect; nearly all actives have a fitted effect of over 55% in size
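qHTS luciferase splicing reporter: luminescence rises when SMN2 exon 7 is included in transfected HEK293 cells. Compound exposure lasted 30-36 h at 37C, with 4.5 mM final sodium butyrate as control, followed by a ONE-Glo read.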
KinaseGlo FLuc – counter-screen: inhibitors of Kinase-Glo firefly luciferase. Q27757. Kinase-Glo luciferase, ATP luminescence, 8 min. Potency, µM (top dose mostly 38.3 µM), for inactives: at the highest dose activity change, negative = inhibition, usual class: inhibitors. actives 0.28% (n = 200,000); further: on the % scale 0 is the no-effect control and ±100 the full control effect; nearly all actives have a fitted effect of over 60% in size
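Substrate mix (final 50 mM imidazole pH 7.2, 50 mM KCl, 7 mM MgCl2, 10 uM ATP, 0.01% Tween 20, 0.05% BSA) plus pin-tool compound, then Kinase-Glo detection mix; 8 min ambient, luminescence read.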
ELG1 genotox – induces genotoxicity in HEK293T cells with luciferase-tagged ELG1. HEK293T ELG1-luciferase reporter, luminescence, 16 h. Potency, µM (doses to about 46 µM), for the others: top-dose activity change, positive = activation, usual class: activators. actives 1.3% (n = 330,000). AID 504466; further: % of control where 0% means no effect; nearly all actives have a fitted effect of over 60% in size
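HEK293T cells expressing luciferase-tagged ELG1 were exposed to compound or DMSO vehicle for 16 hr at 37 °C and 5% CO2. Luciferase activity was then measured with ONE-Glo after 30 min at room temperature.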
NPC1 prom act – activators of NPC1 promoter; AID 485313; actives 2.4% (n = 320,000); Potency, µM (titrated, usually from 9.22 µM), without a hit: top-dose activation, most hits filed as activators; Huh7 NPC1 promoter luciferase reporter, 24 h; further: % of control where 0% means no effect; nearly all actives have a fitted effect of over 60% in size
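Stably transfected Huh7 (NPC1 promoter→luciferase), 1500 cells/well in Opti-MEM + 10% FBS, 2 h settle, then compound 24 h at 37 °C. Luminescence after 10 min with Amplite reagent.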
Rab9 promoter act – activators of Rab9 promoter; Huh7 Rab9 promoter-luciferase reporter, luminescence, 24 h; Potency, µM (highest dose often 9.22 µM), inactives show at the top dose activation, negative = inhibition, actives largely listed as activators; actives 2.8% (n = 320,000); AID 485297; further: % of control where 0% means no effect; nearly all actives have a fitted effect of over 60% in size
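Promoter activation is measured as luciferase luminescence in Huh7 cells stably transfected with a Rab9 promoter–luciferase construct, following 24 h compound exposure at 37 °C and 10 min reagent incubation at ambient temperature.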
FLuc counter – inhibits or activates purified firefly luciferase, miR-21 counter-screen; P08659; AID 588342; purified FLuc, Km substrates, luminescence inhibition; Potency, µM (series often up to 57.5 µM), for inactives: at the highest dose activity change, negative = inhibition, actives largely listed as inhibitors; actives 6.9% (n = 360,000);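 further: plate controls were vehicle for no effect and reference inhibitor for full effect; nearly all actives have a fitted effect of over 55% in size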
Target sequence (P08659 whole entry, looked up): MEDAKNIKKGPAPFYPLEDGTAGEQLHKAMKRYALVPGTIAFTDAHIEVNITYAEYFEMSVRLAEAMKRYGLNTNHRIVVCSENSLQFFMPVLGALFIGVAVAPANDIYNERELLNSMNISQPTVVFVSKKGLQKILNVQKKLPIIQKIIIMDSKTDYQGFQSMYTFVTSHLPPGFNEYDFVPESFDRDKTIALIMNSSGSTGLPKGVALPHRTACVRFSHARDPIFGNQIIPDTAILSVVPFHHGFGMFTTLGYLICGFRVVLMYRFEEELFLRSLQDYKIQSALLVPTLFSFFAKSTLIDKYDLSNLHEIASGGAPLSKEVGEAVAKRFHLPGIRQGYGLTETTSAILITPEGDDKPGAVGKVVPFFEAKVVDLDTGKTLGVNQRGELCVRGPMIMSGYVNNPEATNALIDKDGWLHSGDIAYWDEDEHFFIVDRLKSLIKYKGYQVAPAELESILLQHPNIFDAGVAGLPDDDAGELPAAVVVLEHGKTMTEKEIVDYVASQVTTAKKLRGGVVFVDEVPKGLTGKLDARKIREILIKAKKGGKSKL
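Purified P. pyralis luciferase, 10 nM final, with Km-level 10 uM D-luciferin and 10 uM ATP in 50 mM Tris acetate pH 7.5, 10 mM Mg acetate, 0.01% Tween-20, 0.05% BSA; 6-point qHTS titration about 60 µM downward; luminescence read.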
* hit, by the source's call; u = inconclusive; x = no result shown; [ ] = dose if it differs, or a comment. Rows were chosen to be rich in hits. Some 7.5% of all compounds tested hit in one or more screens of this group. The call rests on the fitted dose curve; in most records, active means well fitted curve in the direction sought with a large enough effect; inconclusive means small, poorly fitted or top-dose-only effect, or another doubt; inactive means no such curve, though single readings can be large; an effect the other way counts as inactive or inconclusive. Potency means the concentration at half of the fitted maximal effect.

SMILES	SMN2 splice enh	KinaseGlo FLuc	ELG1 genotox	NPC1 prom act	Rab9 promoter act	FLuc counter
CC1CCc2sc(C(=O)Nc3ccc(N4CCOCC4)cc3)cc2C1 (stereo unspecified)	-27%	-1%	-7%	5%	-2%	u
Oc1ccc(Nc2nc(-c3ccc4ccccc4c3)cs2)cc1	25%	-3%	u	u	u	1.1µM*
Cc1cccc(C(=O)N/N=C/c2ccccn2)c1	2µM*	-2%	u	u	3.5µM*	19µM*
O=C(Nc1nnc(-c2ccccc2)s1)c1ccccc1F	x	x	u	2.5µM*	1.1µM*	11µM*
O=C(COC(=O)CCCSc1nc2ccccc2[nH]1)Nc1cccc(F)c1	x	x	1%	-2%	-3%	13µM*
CC1CCCN(C(=O)CCc2nnc(-c3ccc4c(c3)OCO4)o2)C1 (stereo unspecified)	x	x	u	u	28%	u
CCOc1ccc2nc(SCC(=O)N3CCCCCC3)c(C#N)cc2c1	21%	3%	-7%	4%	1%	0%[2.3 µM]
Cc1oc(-c2ccc(C(=O)Nc3cc(F)ccc3F)cc2)nc1COc1ccccc1	x	x	x	x	x	0%
COc1cc(C(=O)Nc2c(C(=O)Nc3ccccc3F)oc3ccccc23)cc(OC)c1OC	-2%	x	x	x	x	-19%
CC1CCCCN1C(=O)C1COc2ccccc2O1 (stereo unspecified)	x	x	2%	1%	-1%	2%
Cc1nc(N2CCOCC2)c2cc(-c3ccccc3)sc2n1	-5%	11%	2%	1%	-4%	21µM*
O=C(O)c1ccc(Cl)c(S(=O)(=O)Nc2ccccc2C(=O)Nc2ccc(Cl)cc2)c1	x	x	10%	14%	16%	27µM*
CCN(CC)C(=O)CSc1nnnn1-c1ccc(F)c(Cl)c1	-59%	7%	-6%	1%	0%	5%
CCCc1cnc(N2CCN(C(=S)NC)CC2)nc1	x	x	23µM*	u	4.5µM*	17µM*
Cn1nc(C(=O)NCc2ccc(F)cc2)c2ccccc2c1=O	18µM*	-7%	4%	-4%	-6%	10%
CCCc1cc(=O)n2[nH]c(C)nc2n1	11%	-2%	2%	0%	4%	0%
CCc1cc(=O)n2c([nH]c3ccccc32)c1C#N	-62%	5%	15%	-1%	-6%	19µM*
NC(=O)CSc1ncc2c(n1)-c1ccccc1N(Cc1ccccc1)S2(=O)=O	x	x	x	x	x	3%
O=C(OCc1cccc(C(F)(F)F)c1)c1ccc[nH]c1=O	x	x	2%	2%	-1%	-2%
CCOc1ccc(N(CC(=O)NC(C)(C)C)C(=O)CCC(=O)Nc2nccs2)cc1	x	x	-3%	2%	3%	-1%
COc1ccc(/C=N\NC(=O)c2cccc(Br)c2)c(OC)c1	x	-3%	-3%	-3%	1%	4%
CCc1ccc(NC(=O)c2sc3nc(C)cc(C)c3c2NC(=O)c2ccccc2OC)cc1	20%	x	x	x	x	0%
Cc1ccccc1NC(=O)c1ccc2[nH]c(C)c(C)c2c1	x	x	x	x	x	21µM*
O=S(=O)(O)c1ccc(N=NNc2ccc(Br)cc2)cc1	x	x	1%	8%	-2%	9.5µM*
Cc1ccc(C(=O)Nc2ccccc2C(=O)Nc2ccccn2)cc1Cl	x	x	3%	2%	17%	5.4µM*
SMILES	SMN2 splice enh	KinaseGlo FLuc	ELG1 genotox	NPC1 prom act	Rab9 promoter act	FLuc counter
Cc1nc2c(-c3ccc(Cl)cc3)cnn2c(N)c1-c1ccc(F)cc1	x	x	6.5µM*	15%	u	1.7µM*
COc1ccc(C(=O)Nc2ccc3c(c2)OCCO3)cc1	1.8µM*	-16%	u	0.45µM*	0.71µM*	0.85µM*
CCn1c(NC(=O)c2ccc(F)cc2)c2ccccc2nc1=O	-1%	2%	0%	-5%	0%	5%
CCOc1ccccc1CNC(=O)CN1C(=O)CCCc2ccccc21	x	x	x	x	x	-2%
O=C(COC(=O)C1CCC1)Nc1ccc(OC(F)F)cc1	17%	-5%	-2%	-2%	0%	u
CN(C)S(=O)(=O)c1ccc(C(=O)Nc2cccc(S(=O)(=O)NC3=NCCC3)c2)cc1	x	x	0%	-2%	-3%	-19%
c1ccc(CN(CCN(Cc2ccccn2)Cc2ccccn2)Cc2ccccn2)nc1	-101%	x	x	x	x	x
COc1ccc2nc(NC(=O)c3ccccc3-c3ccccc3C(=O)O)sc2c1	-1%	1%	6%	-1%	-12%	u
CCOC(=O)CN(C)C(=O)CCc1nnc(-c2ccc(-c3ccccc3)cc2)o1	x	x	4%	17%	22%	u
Cc1cc(OC(C)C(=O)N2C[C@H]3C[C@@H](C2)c2cccc(=O)n2C3)c2c(C)c(C)c(=O)oc2c1 (stereo partly specified)	x	x	-2%	-8%	2%	-1%
Cc1ccc(/C=C/C(=O)N2CCCN(C(=O)/C=C/c3ccc(C)cc3)CC2)cc1	u	0%	14%	15%	20%	11µM*
COc1ccc(-n2ncc3c2ncn2nc(Cc4ccccc4)nc32)cc1	-10%	x	x	x	x	-12%
COC(=O)c1cccc(NC(=O)c2cnccn2)c1	x	x	2%	19%	u	-9%
CC(=O)Nc1cccc(-c2nc3ccc(NC(C)=O)cc3s2)c1	13µM*	2%	u	3.2µM*	0.89µM*	3µM*
CCn1c(SC)nc2c([nH]c3ccccc32)c1=O	x	x	x	x	x	-9%
C/C(=C\C(=O)c1ccccc1)NCc1ccc(F)cc1	-6%	-3%	0%	7%	20%	19µM*
C/C(=N\NC(=O)c1cc(O)ccc1O)c1cccc(NC(=O)c2ccc(Cl)cc2)c1	x	x	3%	u	14%	1.1µM*
CCN(CC)c1ccc2c(O)cc(=O)oc2c1	7%	3%	3%	0%	1%	12µM*
Cc1nc2c(-c3ccc(F)cc3)cnn2c(N)c1-c1ccccc1	x	x	0.58µM*	-4%	3%	0.24µM*
COC(=O)c1ccc(-n2c(/C=C\c3cccc(Br)c3)nc3ccccc3c2=O)cc1	x	x	x	x	x	-1%
Cc1ccc(N=C2NC(=O)/C(=C/c3cccn3C)S2)cc1	x	x	23µM*	u	u	3.4µM*
